Experimental data taken from PubChem BioAssay (Tox21).
Inconclusive results are not listed. The source made the active and inactive calls. Unless noted, calls come from the whole dose curve; as a rule, active = well fitted curve in the direction sought with a large enough effect in the repeat runs; inconclusive = weak or mixed curves; inactive = no such curve, though single readings can be large; an effect the other way counts as inactive or inconclusive.

Assays:
[1] = qHTS assay for small molecule agonists of the p53 signaling pathway (AID 651631; calls by dose curve; note: nearly all actives have a fitted effect of over 15% in size)
Procedure, shortened: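 HCT-116 cells carrying a beta-lactamase reporter under p53 response elements were dosed with compound for 16 h at 37 °C. LiveBLAzer B/G FRET substrate was then added for 2 h at room temperature, and fluorescence intensity was read to detect pathway agonism.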

[2] = qHTS assay for small molecules that induce genotoxicity in human embryonic kidney cells expressing luciferase-tagged ATAD5 (AID 651632); note: nearly all actives have a fitted effect of over 15% in size
Procedure, shortened: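 Luminescence read-out: after 16 hr compound exposure at 37C, ATAD5-luciferase HEK293T cells received Amplite, 30 min RT, then CCD imaging. A rise in signal marks genotoxic stress.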

[3] = qHTS assay for small molecule agonists of the p53 signaling pathway - cell viability (AID 651633; calls by dose curve;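 note: p53RE-bla HCT reporter cells with a stable beta-lactamase p53 reporter; series mostly up to about 83 µM; nearly all actives have a fitted effect of over 30% in size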)
Procedure, shortened: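 Viability counter-read: CellTiter-Glo luminescence (30 min, room temperature) in the same p53RE-bla plates. These plates had been exposed to compounds for 16 h at 37 C.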

[4] = qHTS assay for small molecule disruptors of the mitochondrial membrane potential - cell viability (AID 720634; calls by dose curve;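 note: human HepG2 liver cancer cells; series mostly up to about 83 µM; nearly all actives have a fitted effect of over 20% in size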)
Procedure, shortened: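 Luminescence from CellTiter-Glo (ATP content) gave viability in HepG2 cells, read in the same wells as the MMP dye assay after 1 hr compound exposure at 37 C.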

[5] = qHTS assay to test for compound auto fluorescence at 590 nm (red) in HepG2 cells (AID 720674)
Procedure, shortened: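 1 hr compound incubation on HepG2 cells, 37 C, 5% CO2; plate read ex 540 nm / em 590 nm; intensities reported as Rose Bengal sodium equivalents.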

[6] = qHTS assay to test for compound auto fluorescence at 535 nm (green) in HepG2 cells (AID 720675)
[7] = qHTS assay to test for compound auto fluorescence at 590 nm (red) in HEK293 cells (AID 720679)
Procedure, shortened: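 We plated HEK293 cells in 10% dialyzed FBS medium, let them adhere for 4-5 hr, then added 23 nL compound. Overnight at 37C and 5% CO2 preceded fluorescence measurement at 540/590nm.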

[8] = qHTS assay to test for compound auto fluorescence at 535 nm (green) in HEK293 cells (AID 720680)
[9] = qHTS assay to test for compound auto fluorescence at 460 nm (blue) in HEK293 cell free culture (AID 720681)
Procedure, shortened: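 Blue fluorescence (Ex 405/Em 460 nm, triamterene-equivalent) was read immediately after pin transfer of compound or DMSO into medium (DMEM, 10% FBS) without cells.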

[10] = qHTS assay to test for compound auto fluorescence at 535 nm (green) in HEK293 cell free culture (AID 720682)
Procedure, shortened: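 Green-label autofluorescence (485 nm excitation, 535 nm emission) measured on compound added to cell-free culture medium (DMEM, 10% FBS). Output is expressed relative to fluorescein.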

[11] = qHTS assay to test for compound auto fluorescence at 590 nm (red) in HEK293 cell free culture (AID 720683)
Procedure, shortened: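 Red-channel autofluorescence of compounds in culture medium (DMEM, 10% FBS), no cells, measured at 540/590 nm. Rose Bengal sodium is the reference fluorophore for equivalence.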

[12] = qHTS assay to test for compound auto fluorescence at 590 nm (red) in HepG2 cell free culture (AID 720684)
Procedure, shortened: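 Cell-free; medium MEM + 10% FBS; compound or DMSO added by pintool; read Ex 540/Em 590 nm; Rose Bengal sodium as red reference fluorophore.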

[13] = qHTS assay to test for compound auto fluorescence at 460 nm (blue) in HepG2 cell free culture (AID 720685)
Procedure, shortened: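 Cell-free plates of MEM plus 10% FBS received 23 nL compound or DMSO vehicle; blue-channel (405/460 nm) intensity scored against triamterene as reference fluorophore.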

[14] = qHTS assay to test for compound auto fluorescence at 460 nm (blue) in HepG2 cells (AID 720687)
Procedure, shortened: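 Blue-channel autofluorescence (Ex/Em 405/460 nm, triamterene-equivalent) was measured after 1 hr compound exposure at 37 C, 5% CO2. Cells were HepG2, plated overnight at 37 C in MEM plus 10% FBS.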

[15] = molecular target: Glucocorticoid receptor (Homo sapiens) (UniProt P04150); assay: qHTS assay to identify small molecule agonists of the glucocorticoid receptor (GR) signaling pathway (AID 720691; active = well fitted activation curve with a large enough effect in the signal ratio in the repeat runs, not every such curve was filed as active; the % refers to the signal ratio)
Sequence of Glucocorticoid receptor (Homo sapiens) (P04150 whole entry, looked up): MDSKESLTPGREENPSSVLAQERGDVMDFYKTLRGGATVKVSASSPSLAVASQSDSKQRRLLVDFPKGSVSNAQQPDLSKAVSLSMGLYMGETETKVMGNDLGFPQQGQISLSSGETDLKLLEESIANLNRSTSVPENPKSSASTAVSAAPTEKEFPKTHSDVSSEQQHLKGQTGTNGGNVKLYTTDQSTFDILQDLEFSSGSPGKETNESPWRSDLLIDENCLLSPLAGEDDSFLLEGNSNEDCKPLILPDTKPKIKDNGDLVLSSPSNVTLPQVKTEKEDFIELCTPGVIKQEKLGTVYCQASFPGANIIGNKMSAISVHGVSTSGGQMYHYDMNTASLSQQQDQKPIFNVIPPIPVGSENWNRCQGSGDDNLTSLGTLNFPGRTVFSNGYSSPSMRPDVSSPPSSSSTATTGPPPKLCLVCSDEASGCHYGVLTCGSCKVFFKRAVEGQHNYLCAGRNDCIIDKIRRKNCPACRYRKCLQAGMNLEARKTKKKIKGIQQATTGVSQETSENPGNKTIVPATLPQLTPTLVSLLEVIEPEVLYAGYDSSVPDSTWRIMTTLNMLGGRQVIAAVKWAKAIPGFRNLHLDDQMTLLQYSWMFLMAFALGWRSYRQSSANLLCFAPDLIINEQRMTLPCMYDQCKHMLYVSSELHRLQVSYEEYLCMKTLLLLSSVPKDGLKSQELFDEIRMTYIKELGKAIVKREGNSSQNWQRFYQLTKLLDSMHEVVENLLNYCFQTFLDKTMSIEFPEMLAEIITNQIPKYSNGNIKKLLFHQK
Procedure, shortened: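 HeLa GR-bla reporter line; cells pre-incubated 4 h, compound in DMSO 18 h at 37 C; LiveBLAzer B/G FRET substrate 2 h RT; fluorescence intensity read-out.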

[16] = molecular target: Glucocorticoid receptor (Homo sapiens) (UniProt P04150); assay: qHTS assay to identify small molecule antagonists of the glucocorticoid receptor (GR) signaling pathway (AID 720692; active = well fitted inhibition curve with a large enough effect in the signal ratio in the repeat runs, not every such curve was filed as active; the % refers to the signal ratio)
Procedure, shortened: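 Read-out: beta-lactamase FRET substrate fluorescence, 2 h at room temperature, in HeLa cells stably carrying a GRE-driven bla reporter. Compounds were co-incubated with 5 nM dexamethasone agonist (final) for 18 h at 37 C.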

[17] = qHTS assay for small molecule disruptors of the mitochondrial membrane potential (AID 720635)
Procedure, shortened: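 Mitochondrial membrane potential tracked with Mito-MPS dye, red aggregates (ex 540/em 590 nm) against green monomers (ex 490/em 535 nm). Compound treatment 1 hr at 37C, dye 30 min in HepG2.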

[18] = qHTS assay to test for compound auto fluorescence at 460 nm (blue) in HEK293 cells (AID 720678)
Procedure, shortened: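 Triamterene serves as the blue fluorophore standard. Compound signal at 405/460 nm is read in HEK293 wells (2,000 cells, 10% dialyzed FBS) after overnight treatment at 37C.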

[19] = qHTS assay to test for compound auto fluorescence at 535 nm (green) in HepG2 cell free culture (AID 720686)
[20] = qHTS assay for small molecules that induce genotoxicity in human embryonic kidney cells expressing luciferase-tagged ATAD5 - cell viability (AID 651634; calls by dose curve; note: nearly all actives have a fitted effect of over 25% in size)
Procedure, shortened: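 HEK293T ATAD5-luc cells, 2,000/well; compound 15.5 hr, 37C/5% CO2; CellTiter-Fluor 30 min, 37C; fluorescence read.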
% is set by controls: 0 for no effect and ±100 for the full control effect.

COc1ccccc1OC
inactive: Potency [1] | outcome [2] | Potency [3] | Potency [4] | outcome [5] | outcome [6] | outcome [7] | outcome [8] | outcome [9] | outcome [10] | outcome [11] | outcome [12] | outcome [13] | outcome [14] | Potency [15] | Potency [16]

C=CC(=O)OCCN(C)C
inactive: Potency [1] | outcome [2] | Potency [3] | Potency [4] | Potency [17] | outcome [5] | outcome [6] | outcome [18] | outcome [7] | outcome [8] | outcome [9] | outcome [10] | outcome [12] | outcome [13] | outcome [14] | Potency [15] | Potency [16]

O=c1[nH]oc2c1CCNC2
inactive: Potency [1] | outcome [2] | Potency [3] | outcome [5] | outcome [6] | outcome [7] | outcome [8] | outcome [9] | outcome [10] | outcome [11] | outcome [12] | outcome [13] | outcome [19] | outcome [14] | Potency [15]

N#CN=C1SCCN1Cc1ccc(Cl)nc1
inactive: Potency [1] | outcome [2] | Potency [3] | Potency [4] | Potency [17] | outcome [5] | outcome [6] | outcome [18] | outcome [7] | outcome [8] | outcome [9] | outcome [10] | outcome [11] | outcome [13] | Potency [15] | Potency [16]

C#CCOC(=O)/C=C(C)/C=C/CC(C)CCCC(C)C (centres undefined)
inactive: Potency [1] | outcome [2] | Potency [3] | Potency [20] | Potency [4] | outcome [5] | outcome [6] | outcome [18] | outcome [7] | outcome [8] | outcome [9] | outcome [10] | outcome [11] | outcome [13] | outcome [14] | Potency [15]

CNC(=O)O/N=C(/CSC)C(C)(C)C
inactive: Potency [1] | outcome [2] | Potency [3] | Potency [20] | Potency [4] | outcome [5] | outcome [6] | outcome [18] | outcome [7] | outcome [8] | outcome [9] | outcome [10] | outcome [11] | outcome [12] | outcome [13] | outcome [19] | outcome [14] | Potency [15] | Potency [16]

Clc1nc(Cl)nc(Nc2ccccc2Cl)n1
inactive: Potency [1] | outcome [2] | Potency [3] | Potency [4] | Potency [17] | outcome [5] | outcome [6] | outcome [7] | outcome [8] | outcome [9] | outcome [10] | outcome [11] | outcome [12] | outcome [13] | outcome [19] | Potency [15] | Potency [16]

ClCCCCl
inactive: Potency [1] | outcome [2] | Potency [3] | Potency [20] | Potency [4] | outcome [5] | outcome [6] | outcome [18] | outcome [7] | outcome [8] | outcome [9] | outcome [10] | outcome [11] | outcome [12] | outcome [13] | outcome [19] | Potency [15]

O=[N+]([O-])CCO
inactive: Potency [1] | outcome [2] | Potency [3] | Potency [20] | outcome [5] | outcome [6] | outcome [18] | outcome [7] | outcome [8] | outcome [9] | outcome [10] | outcome [11] | outcome [12] | outcome [13] | outcome [19] | outcome [14] | Potency [15]

O=C1CC(=O)NC(=O)N1
inactive: Potency [1] | outcome [2] | Potency [3] | Potency [4] | outcome [5] | outcome [6] | outcome [18] | outcome [7] | outcome [8] | outcome [9] | outcome [10] | outcome [11] | outcome [12] | outcome [13] | outcome [19] | outcome [14] | Potency [15] | Potency [16]

ClCC1CO1 (centres undefined)
inactive: Potency [1] | outcome [2] | Potency [3] | Potency [4] | Potency [17] | outcome [5] | outcome [6] | outcome [18] | outcome [7] | outcome [8] | outcome [9] | outcome [10] | outcome [12] | outcome [13] | outcome [19] | outcome [14] | Potency [15] | Potency [16]

C[C@H](CN1CCOCC1)C(C(=O)N1CCCC1)(c1ccccc1)c1ccccc1
inactive: Potency [1] | outcome [2] | Potency [3] | Potency [20] | Potency [4] | outcome [5] | outcome [6] | outcome [18] | outcome [7] | outcome [8] | outcome [9] | outcome [10] | outcome [12] | outcome [13] | outcome [19] | outcome [14] | Potency [15] | Potency [16]

CN(C)C(=O)Oc1cc(OC(=O)N(C)C)cc(C(O)CNC(C)(C)C)c1 (centres undefined)
inactive: Potency [1] | outcome [2] | Potency [3] | Potency [20] | Potency [4] | fluorescence, relative to Rose Bengal [5] 0.42% [at 18.6 µM] | fluorescence, % of fluorescein control [6] 0.0476% [at 18.6 µM] | fluorescence, % of triamterene [18] 0.0042% [at 18.6 µM] | fluorescence, % of fluorescent control [7] 0.104% [at 18.6 µM] | fluorescence, % of fluorescein [8] 0.102% [at 18.6 µM] | fluorescence, % of fluorescent control [9] 0.0217% [at 18.6 µM] | activity change [10] -0.0374% [at 18.6 µM] | fluorescence, % of Rose Bengal [12] -0.0966% [at 18.6 µM] | fluorescence, % of fluorescent control [13] 0.0484% [at 18.6 µM] | fluorescence, % of fluorescein control [19] -0.0661% [at 18.6 µM] | Potency [15] | Potency [16]

CN1COCN(Cc2cnc(Cl)s2)/C1=N\[N+](=O)[O-]
inactive: Potency [1] | outcome [2] | Potency [3] | Potency [20] | Potency [4] | outcome [5] | outcome [6] | outcome [18] | outcome [7] | outcome [8] | outcome [9] | outcome [10] | outcome [11] | outcome [13] | outcome [14] | Potency [15] | Potency [16]

C/C(=N\NC(=O)Nc1cc(F)cc(F)c1)c1ncccc1C(=O)O
inactive: Potency [1] | outcome [2] | Potency [3] | Potency [4] | Potency [17] | outcome [5] | outcome [6] | outcome [18] | outcome [7] | outcome [8] | outcome [9] | outcome [10] | outcome [11] | outcome [12] | outcome [13] | outcome [19] | outcome [14] | Potency [15] | Potency [16]

CNC(=O)Oc1ccccc1C(C)C
inactive: Potency [1] | outcome [2] | Potency [3] | Potency [20] | Potency [4] | outcome [5] | outcome [6] | outcome [18] | outcome [7] | outcome [8] | outcome [9] | outcome [10] | outcome [13] | outcome [19] | outcome [14] | Potency [15] | Potency [16]
